Experimental data published in PubChem BioAssay.

Assay: small-molecule binders of probe aLefty1, primary screen, biochemical, small-molecule microarray, 635/667 nm fluorescence (AID 1153);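 also: score merges spot fluorescence with signal-to-noise ratio from the scanned slide images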
Conditions: higher = more signal

First: CC(C)Cc1ccc(CN2CC[C@@H](NC(=O)Nc3ccccc3)C2)cc1
Second: CCCC[C@@H]1C[C@H]1[C@@H](NC(=O)c1ccccc1)c1ccc(C(F)(F)F)cc1
The composite z-score of the first is lower: -0.191 for the first, 0.361 for the second.

Going from `COC(=O)[C@@]1(Cc2ccc(F)cc2)[C@H]2c3cc(C(=O)N4CCCC4)n(CCN4CNCC4=O)c3C[C@H]2CN1C(=O)c1ccccc1` to `COC(=O)[C@@]1(Cc2ccccc2)[C@@H]2C(=CC(=O)[C@H]2CC(=O)C(=O)N(C)C)CN1C(=O)c1ccccc1`, the composite z-score falls from 0.497 to 0.0093.

First: C=CCC(OC(C)=O)[C@@H]1[C@@H](N(Cc2ccc(-c3ccccc3)cc2)C(=O)Cc2ccc(F)cc2)c2cc(OCCCO)ccc2N1C(=O)Cc1ccc(OC)cc1 (stereo not given in full)
Second: CCOC(=O)C[C@H]1[C@H](OC(=O)c2ccccc2-c2ccccc2)[C@@H](NC(=O)C2CCCCC2)c2cc(OCCCO)ccc2N1C(=O)Cc1ccc(OC)cc1
The composite z-score of the first is higher: 0.106 for the first, -0.0547 for the second.

Going from `COc1ccc([Si](C)(C)[C@@H]2[C@@H](CCn3cc([C@H](O)c4ccccc4)nn3)O[C@]3(C(=O)N(Cc4ccc(N5CCC5=O)cc4)c4ccccc43)[C@H]2C)cc1` to `COCCOC(=O)N1C(=O)[C@@]2(c3cc(C#Cc4ccc(OC)cc4)ccc31)[C@H](c1ccccc1OCCO)N1[C@H](c3ccccc3)[C@H](c3ccccc3)OC(=O)[C@H]1[C@@H]2C(=O)N1CCCCCCC1`, the composite z-score rises from -0.696 to 2.81.

Compared with `C=C(C)[C@@H]1CC=C(C(O)C2C=CC3C(=O)N(c4ccccc4)C(=O)C3N2Nc2ccccc2F)CC1` (stereo not given in full), `O=C1C2C=CC(C(O)c3ccccc3)N(Nc3ccccc3F)C2C(=O)N1c1ccccc1` (stereo not given) is lower in composite z-score: 0.744 for the first, 0.002 for the second.

Going from `Cc1ccc(S[C@]2(C(=O)O)CC(=O)N(Cc3ccccc3Cl)[C@@H]2c2ccc(CO)cc2I)cc1` to `Cc1ccc(S[C@]2(C(=O)NCC(F)(F)F)CC(=O)N(Cc3ccccc3)[C@@H]2c2ccc(CO)cc2I)cc1`, the composite z-score rises from -0.814 to 0.0355.

First: [N-]=[N+]=NCc1ccccc1[C@@H]1OC(c2ccc(OCCCO)cc2)=N[C@]1(CCS(=O)(=O)c1ccccc1)C(=O)NCC(O)CO (stereo not given in full)
Second: [N-]=[N+]=NCc1ccccc1[C@H]1OC(c2ccc(OCCCO)cc2)=N[C@@]1(CCS(=O)(=O)c1ccccc1)C(=O)N1CCCCC1
The composite z-score of the first is lower: 0.546 for the first, 0.666 for the second.

Going from `COC(=O)c1c(CC[C@@H](CO)NC(=O)N[C@H](Cn2cc(C3(O)CCCCC3)nn2)C(C)C)oc(C(C)=O)c1C(=O)OC` to `C=C(/C(=C/C[C@H](OC(C)=O)c1ccccc1OCCO)c1cc(C(=O)OC)ccc1OC)C(C)C`, the composite z-score falls from 0.102 to -0.157.

First: O=C1C2C=CC(C(O)c3ccc(F)cc3)N(n3cnnc3)C2C(=O)N1Cc1ccccc1 (stereo not given)
Second: CN1C(=O)C2C=CC(C(O)COCc3ccccc3)N(N(c3ccccc3)c3ccccc3)C2C1=O (stereo not given)
The composite z-score of the first is lower: 0.041 for the first, 0.479 for the second.

First: CC(C)N1C(=O)C[C@@](C(=O)NCCCN(C)C)(c2ccc([N+](=O)[O-])cc2)[C@H]1c1ccc(CO)cc1
Second: COc1ccccc1CN1C(=O)c2ccccc2[C@](Cc2ccccc2I)(C(=O)NCC(F)(F)F)[C@@H]1c1ccc(CO)cc1
The composite z-score of the first is lower: 0.0129 for the first, 0.126 for the second.

First: O=C1NC(=O)C2C1C=CC(C(O)c1cccc3ccccc13)N2Nc1ccc(Cl)cc1Cl (stereo not given)
Second: CCOc1cc(C(O)C2C=CC3C(=O)N(c4ccccc4)C(=O)C3N2Nc2ccc(C#N)cc2)ccc1O (stereo not given)
The composite z-score of the first is higher: 0.505 for the first, 0.302 for the second.

Compared with `C=CCNC(=O)[C@H]1[C@@H]2C(=O)O[C@@H](c3ccccc3)[C@@H](c3ccccc3)N2[C@@H](c2ccc(O)cc2)[C@]12C(=O)Nc1ccc(C#CC3(O)CCCCCC3)cc12`, `O=C1O[C@H](c2ccccc2)[C@H](c2ccccc2)N2[C@H]1[C@@H](C(=O)O)[C@]1(C(=O)Nc3ccc(C#CC4=CCCCC4)cc31)[C@H]2c1ccc(O)cc1` is lower in composite z-score: 0.898 for the first, -0.242 for the second.

Going from `NC(=O)N1C(=O)C2C(C1=O)C1C=C(CCCO)C2C(c2cccs2)N1Cc1cccc(OC(F)(F)F)c1` (stereo not given) to `CCCC[C@@H]1C[C@H]1[C@@H](NC(=O)c1cccs1)c1ccc(C(F)(F)F)cc1`, the composite z-score falls from 0.135 to 0.101.

First: C=C(/C(=C/C[C@@H](OC(C)=O)c1cccc(OCCO)c1)c1cc(C(=O)OC)ccc1OC)C(C)C
Second: CC(C)(C)OC(=O)CC[C@]1(C(=O)NCC(O)CO)N=C(c2ccc(OCCCO)cc2)O[C@H]1c1ccccc1 (stereo not given in full)
The composite z-score of the first is lower: 0.0962 for the first, 0.125 for the second.

First: CC(C)(C)N1CC=CC23O[C@@H]4C=CCCOC(=O)C4[C@H]2C(=O)N(CCO)[C@@H]3C1=O (stereo not given in full)
Second: CCCCO[C@H]1C[C@H]2C(I)=C[C@@H]1C(=O)[C@]21CO1
The composite z-score of the first is higher: -0.0823 for the first, -0.369 for the second.

First: COC(=O)CCCCCCC(=O)Nc1ccc(NC(=O)CCCC[P+](c2ccccc2)(c2ccccc2)c2ccccc2)cc1
Second: CCOC(=O)C[C@H]1[C@H](OC(=O)c2cc3ccccc3oc2=O)[C@@H](NC(=O)c2ccc(-c3ccccc3)cc2)c2cc(OCCCO)ccc2N1C(=O)c1ccccc1
The composite z-score of the first is lower: -0.0601 for the first, 0.0839 for the second.

Compared with `Cc1cc(C)cc(N2C(=O)CSC2c2cccc([N+](=O)[O-])c2)c1` (stereo not given), `C=CCN1C(=O)[C@@]2(CCS(=O)(=O)c3ccccc3)N=C(c3ccc(OCCCO)cc3)O[C@H]2c2ccccc21` is higher in composite z-score: -0.0046 for the first, 0.235 for the second.

For `COCCOC(=O)N1C(=O)[C@@]2(c3cc(C#CC4(O)CCCCCC4)ccc31)[C@H](c1ccc(O)cc1)N1[C@H](c3ccccc3)[C@H](c3ccccc3)OC(=O)[C@H]1[C@@H]2C(=O)NC[C@H](O)c1ccccc1`, the composite z-score was 0.405.
